Here are results for 29 molecules from PubChem BioAssay (NCATS).

Experiment [1] addresses Calcium and integrin-binding protein 1 (Homo sapiens) (UniProt Q99828). Nature of the experiment: Primary qHTS for Identification of Calcium Integrin Binding Protein 1 (CIB1) Competitor (AID 1508620).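 For activity change, negative = inhibition: GST tagged CIB1 binding a fluorescein labelled alphaIIb integrin peptide tracer; top concentration of the series differs between compounds.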 Note: potency is the fitted concentration of half-maximal effect. The gist of the method: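 Fluorescence polarization competition: CIB1-GST (1 uM final) preincubated with compound 15 min at room temperature, then FITC-labeled alphaIIb peptide (100 nM final) added for another 15 min. Polarization read at Ex 480/Em 540.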
A general note: In qHTS, concentration-response curves come from the screen itself.

Experiment [2] can be described thus: Primary qHTS for small molecule stabilizers of the endoplasmic reticulum resident proteome: Secreted ER Calcium Modulated Protein (SERCaMP) assay (AID 1508630). The gist of the method:
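The SH-SY5Y reporter protocol was run at 3 concentrations up to 38.3 uM (primary) or 11 concentrations (follow-up): 16 h compound, 100 nM thapsigargin for 4 h, then extracellular luciferase luminescence.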

Experiment [3] deals with Cytochrome P450 2D6 (Homo sapiens) (UniProt P10635). Description: Cytochrome P450 family 2 subfamily D member 6 (CYP2D6) small molecule antagonists: luciferase biochemical (cell-free) qHTS assay (AID 1645840; active = well fitted curve in the direction sought with a large enough effect in the repeat runs; an effect the other way counts as inactive or inconclusive; note: nearly all actives have a fitted effect of over 55% in size; note: potency is the fitted concentration of half-maximal effect). A digest of the protocol: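 P450-Glo CYP2D6 system: proluciferin substrate converted by enzyme to luciferin, read by luminescence proportional to activity. Enzyme-substrate mix with compound 10 min at room temperature, then NADPH regeneration 1 h before detection reagent.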

Experiment [4] addresses Cytochrome P450 2C9 (Homo sapiens) (UniProt P11712). Nature of the experiment: Cytochrome P450 family 2 subfamily C member 9 (CYP2C9) small molecule antagonists: luciferase biochemical (cell-free) qHTS assay (AID 1645842; active = well fitted curve in the direction sought with a large enough effect in the repeat runs; an effect the other way counts as inactive or inconclusive; note: potency is the fitted concentration of half-maximal effect; nearly all actives have a fitted effect of over 55% in size). A digest of the protocol:
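P450-Glo CYP2C9 system: proluciferin substrate with enzyme in mix containing 0.4% BSA, 10 min at room temperature, then NADPH regeneration solution added and incubated 1 h at 37C. Detection reagent stopped reaction; luminescence read after 20 min as RLU.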

The nature of experiment [5]: Primary qHTS for inhibitors of nuclear receptor binding SET domain protein 2 (NSD2) in an isogenic RCH-ACV NSD2 p.E1099K mutant (9B) (AID 1645876). Note: nearly all actives have a fitted effect of over 70% in size. Note: potency is the fitted concentration of half-maximal effect.
The nature of experiment [6]: Primary qHTS for inhibitors of nuclear receptor binding SET domain protein 2 (NSD2) in an RCH-ACV wild type WT cells (2C) (AID 1645877). Note: nearly all actives have a fitted effect of over 70% in size. Note: potency is the fitted concentration of half-maximal effect.
Experiment [7] has as its target Catechol O-methyltransferase (Homo sapiens) (UniProt P21964). Nature of the experiment: Confirmatory Screen for Target Class Profiling of Small Molecule Inhibitors of Methyltransferases (AID 1745852; calls by dose curve; note: potency is the fitted concentration of half-maximal effect). Conditions: MTase-Glo luminescence, SAH detection, recombinant enzyme; measured here: COMT max response; stronger effect = lower value.
In experiment [8] the target is Guanidinoacetate N-methyltransferase (Homo sapiens) (UniProt Q14353). Described as above. Conditions: activity change, negative = inhibition: at 57.3 µM (top of the series).
Experiment [9] has as its target Nicotinamide N-methyltransferase (Homo sapiens) (UniProt P40261). The experiment is described as above. Conditions: MTase-Glo luminescence, SAH detection, recombinant enzyme; measured here: NNMT max response; stronger effect = lower value.

Values joined by “and” are separate entries in the source; they are usually repeats but may differ in a detail not shown here. Equal values may be shown once. Results filed as inconclusive are left out. Entries that show only a call come without a potency. Active and inactive are the calls of the source. Unless noted, calls come from the whole dose curve; as a rule, active = well fitted curve in the direction sought with a large enough effect; inconclusive = small, poorly fitted or top-dose-only effect, or another doubt; inactive = no such curve, though single readings can be large; an effect the other way counts as inactive or inconclusive.

Sequence of Cytochrome P450 2C9 (Homo sapiens) (P11712 whole entry, looked up): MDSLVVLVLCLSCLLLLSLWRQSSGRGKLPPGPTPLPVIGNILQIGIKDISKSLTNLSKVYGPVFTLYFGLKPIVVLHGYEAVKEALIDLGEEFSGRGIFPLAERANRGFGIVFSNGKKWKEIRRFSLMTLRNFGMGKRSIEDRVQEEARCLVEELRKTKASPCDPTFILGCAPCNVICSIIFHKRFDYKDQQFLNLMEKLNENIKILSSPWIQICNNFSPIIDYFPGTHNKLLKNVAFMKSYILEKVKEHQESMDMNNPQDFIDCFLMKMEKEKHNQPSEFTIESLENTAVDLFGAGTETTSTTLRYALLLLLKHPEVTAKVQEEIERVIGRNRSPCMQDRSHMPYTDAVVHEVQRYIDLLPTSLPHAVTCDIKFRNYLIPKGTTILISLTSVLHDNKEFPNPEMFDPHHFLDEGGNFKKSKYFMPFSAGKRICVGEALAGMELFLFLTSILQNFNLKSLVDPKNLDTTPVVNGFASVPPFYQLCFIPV
Sequence of Cytochrome P450 2D6 (Homo sapiens) (P10635 whole entry, looked up): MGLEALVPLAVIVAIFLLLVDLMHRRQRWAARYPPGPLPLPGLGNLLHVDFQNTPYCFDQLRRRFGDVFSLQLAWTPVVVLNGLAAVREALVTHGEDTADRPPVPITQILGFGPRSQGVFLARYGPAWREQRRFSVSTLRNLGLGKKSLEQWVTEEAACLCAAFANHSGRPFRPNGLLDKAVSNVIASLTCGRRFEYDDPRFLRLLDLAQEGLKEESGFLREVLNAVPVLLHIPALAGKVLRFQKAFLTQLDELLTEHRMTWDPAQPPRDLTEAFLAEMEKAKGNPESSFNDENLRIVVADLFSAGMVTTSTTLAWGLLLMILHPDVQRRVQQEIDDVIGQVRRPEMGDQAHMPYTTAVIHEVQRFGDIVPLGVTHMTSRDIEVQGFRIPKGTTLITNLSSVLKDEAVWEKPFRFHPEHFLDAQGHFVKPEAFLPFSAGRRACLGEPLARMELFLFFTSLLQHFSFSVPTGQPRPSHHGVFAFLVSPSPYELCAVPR
Sequence of Nicotinamide N-methyltransferase (Homo sapiens) (P40261 whole entry, looked up): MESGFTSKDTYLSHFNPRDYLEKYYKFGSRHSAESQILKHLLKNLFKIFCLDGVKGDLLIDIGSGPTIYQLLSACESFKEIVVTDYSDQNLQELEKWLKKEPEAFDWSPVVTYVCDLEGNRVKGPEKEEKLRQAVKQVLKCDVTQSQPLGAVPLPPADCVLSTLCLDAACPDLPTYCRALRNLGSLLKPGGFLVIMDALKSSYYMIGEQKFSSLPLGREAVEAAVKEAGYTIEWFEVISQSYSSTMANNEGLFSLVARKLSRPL
Sequence of Calcium and integrin-binding protein 1 (Homo sapiens) (Q99828 whole entry, looked up): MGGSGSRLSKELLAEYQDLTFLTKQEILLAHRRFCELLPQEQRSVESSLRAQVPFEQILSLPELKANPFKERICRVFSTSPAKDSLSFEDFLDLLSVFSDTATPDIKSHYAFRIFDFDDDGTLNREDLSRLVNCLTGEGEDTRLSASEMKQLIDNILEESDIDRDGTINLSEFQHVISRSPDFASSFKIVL
Sequence of Catechol O-methyltransferase (Homo sapiens) (P21964 whole entry, looked up): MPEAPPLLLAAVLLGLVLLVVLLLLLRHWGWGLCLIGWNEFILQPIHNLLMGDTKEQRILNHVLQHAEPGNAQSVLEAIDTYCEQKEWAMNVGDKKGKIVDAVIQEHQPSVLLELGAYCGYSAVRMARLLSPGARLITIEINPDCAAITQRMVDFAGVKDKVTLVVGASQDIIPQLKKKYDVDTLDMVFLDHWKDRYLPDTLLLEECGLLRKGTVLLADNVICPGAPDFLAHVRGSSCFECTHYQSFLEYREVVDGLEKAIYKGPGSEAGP

Turning to `Cc1noc(-c2ccc(CSCCC(=O)O)cc2)c1NC(=O)OC(C)c1ccccc1Cl` (stereo not drawn), the Potency result in experiment [1], in [3] and in [5] was “inactive” in each case. Moreover, the outcome in experiment [2] was “inactive”. Also, the Potency in experiment [4] is 12 µM (active).
`CC(O)(C#Cc1ccc2c(c1)N(c1nc(N)ncc1Cl)CC2)c1nccs1` (stereo not drawn): the Potency result in [1] is “inactive”. Also, the outcome in experiment [2] was “inactive”. Further, the Potency in [3] is 9.52 µM (active); in experiment [4], 1.07 µM (active); in [5], 13.2 µM (active); in [6], 13.2 µM (active).
`CC(=O)[C@]1(O)Cc2c(O)c3c(c(O)c2[C@@H](O[C@H]2C[C@H](N)[C@@H](O)[C@H](C)O2)C1)C(=O)c1ccccc1C3=O`: in [1], the Potency is 24.1 µM (active). Further, in [2], the outcome was “inactive”.
On the same counts, the results for `CC(C=CC(=O)NO)=C[C@@H](C)C(=O)c1ccc(N(C)C)cc1` are “inactive” and “inactive”.
On the same counts, the results for `CC[C@H](CC[C@@H](C)[C@H]1CC[C@H]2[C@@H]3CC=C4C[C@@H](O)CC[C@]4(C)[C@@H]3CC[C@]12C)C(C)C` are “inactive” and “inactive”.
On the same counts, the results for `CCOc1cc2ncc(C#N)c(Nc3ccc(OCc4ccccn4)c(Cl)c3)c2cc1NC(=O)C=CCN(C)C` are “inactive” and “inactive”.
Regarding `CC(=O)OCC(=O)[C@@]1(O)CC[C@H]2[C@@H]3CCC4=CC(=O)CC[C@]4(C)[C@@H]3C(=O)C[C@@]21C`, the Potency entry in experiment [1] is “inactive”. Also, the outcome in experiment [2] is “inactive”.
Consider `Nc1ccc(C(=O)Nc2cccc(-c3nc(N4CCOCC4)c4oc5ncccc5c4n3)c2)cn1`, for which the Potency entry in experiment [1] was “inactive”. Also, the outcome in experiment [2] is “inactive”. In addition, the Potency is 1.15 µM (active) and 1.48 µM (active) in experiment [5]; 1.29 µM (active) and 1.05 µM (active) in experiment [6].
As for `CN1C(C(=O)Nc2ccccn2)=C(O)c2sc(Cl)cc2S1(=O)=O`, the Potency result in experiment [1], in [5] and in experiment [6] was “inactive” in each case. The outcome in experiment [2] is “inactive”.
For `CCNC(=O)Nc1ccc(-c2nc3c(c(N4CCOC[C@H]4C)n2)CCN(C2COC2)C3)cc1`, the Potency entry in experiment [1] is “inactive”. For the same molecule, the outcome in experiment [2] is “inactive”. Further, the results for the Potency in experiment [5] and in [6] were 0.731 µM (active) and 1.3 µM (active), respectively.
As for `CCNC(=O)c1cc2c(-c3cc(OCCN4CCCC4)c(Cl)cc3Cl)nc(N)nc2s1`, the Potency result in experiment [1] was “inactive”. Moreover, the outcome in experiment [2] is “inactive”. The Potency in experiment [5] and in [6] was 0.512 µM (active) each time.
Regarding `C=C[C@@H]1CN2CCC1C[C@H]2[C@H](O)c1ccnc2ccc(OC)cc12` (stereo partly drawn), the outcome in [2] is “inactive”.
On to `Cn1cc(-c2cnn3c(N)c(Br)c([C@H]4CCCNC4)nc23)cn1`, for which, in experiment [1], the Potency entry was “inactive”. The outcome in experiment [2] is “inactive”. In addition, the activity was -1.78% in experiment [7] and -6.14% in experiment [9]. The activity change, negative = inhibition in experiment [8] was found to be 2.57%.
`CCC[C@H]1C[C@H](C(=O)N[C@@H]([C@@H]2O[C@@H](SC)[C@@H](O)[C@@H](O)[C@@H]2O)[C@H](C)Cl)N(C)C1`: the Potency entry in experiment [1], in experiment [5] and in experiment [6] was “inactive” each time. Also, in [2], the outcome is “inactive”.
Turning to `CCc1ccc(C(=O)Nc2cc(CN3CCN(C)CC3)cc(C(F)(F)F)c2)cc1C#Cc1cnc2ccnn2c1`, the Potency entry in [1] was “inactive”. The Potency in [5] was 5.78 µM (active) and 5.25 µM (active); in experiment [6], 5.15 µM (active) and 4.17 µM (active).
For `CCN(CC)Cc1ccc2cc(COC(=O)Nc3ccc(C(=O)NO)cc3)ccc2c1`, the Potency entry in experiment [1] was “inactive”. Besides, the outcome in [2] is “inactive”. In addition, the Potency in [5] is 290 nM (active) and 742 nM (active); in [6], 230 nM (active) and 525 nM (active). Moreover, the values for the activity in [7] and in experiment [9] were 0% and -7.87%, respectively. Besides, the activity change, negative = inhibition in experiment [8] was -6.61%.
Take `N#CNC(=NCCCCCCOc1ccc(Cl)cc1)Nc1ccncc1`: the Potency entry in experiment [1] was “inactive”. Moreover, in experiment [2], the outcome is “inactive”. Moreover, the Potency in experiment [5] is 0.0047 µM (active); in experiment [6], 0.0093 µM (active).
On to `CC1(C)CC(O)CC(C)(C)N1[O]`, for which the outcome in experiment [2] is “inactive”.
Still for that read-out and setting: to `COc1ccc(CCC(=O)c2c(O)cc(O[C@@H]3O[C@H](CO)[C@@H](O)[C@H](O)[C@@H]3O[C@@H]3O[C@@H](C)[C@H](O)[C@@H](O)[C@@H]3O)cc2O)cc1O` belongs “inactive”.
In the case of `COc1cc2c(Nc3ccc(Cl)c(Cl)c3F)ncnc2cc1OCC1C[C@@H]2CN(C)C[C@H]2C1`, the Potency entry in [1] was “inactive”. Also, in experiment [2], the outcome is “inactive”. For the same molecule, the values for the activity in experiment [7] and in experiment [9] were -71.6% and -56.2%, respectively. For the same molecule, the Potency in experiment [8] was 21.5 µM (active).
For the molecule `Oc1cc2c(cc1O)C1c3ccc(O)c(O)c3OCC1(O)C2` (stereo not drawn), the Potency entry in experiment [1] and in experiment [3] was “inactive” in each case. For the same molecule, the Potency in experiment [4] is 21.3 µM (active).
As for `COc1cccc2c1C(=O)c1c(O)c3c(c(O)c1C2=O)C[C@@](O)(C(C)=O)C[C@H]3O[C@H]1C[C@H](N)[C@H](O)[C@H](C)O1`, the outcome in [2] was “inactive”.
Still for that read-out and setting: the same measure for `CC(=O)N1CCN(c2ccc(OCc3nn(C)c(C)c3-c3cccc4c(CCCOc5cccc6ccccc56)c(C(=O)O)n(Cc5cccnc5)c34)cc2)CC1`: “inactive”.
Consider `CCN(CC)CCCCNc1ncc2c(n1)N(C)C(=O)N(c1c(Cl)c(OC)cc(OC)c1Cl)C2`, for which the Potency result in experiment [1] is “inactive”. Further, the outcome in experiment [2] is “inactive”. The results for the Potency in [5] and in [6] were 14.8 µM (active) and 13.2 µM (active), respectively.
`CC(N[C@H]1CCCC[C@H]1NC(=O)c1ccc(Cl)cc1)c1cccc2ccccc12` (stereo partly drawn): the Potency entry in experiment [1] was “inactive”. Moreover, the outcome in experiment [2] is “inactive”. The Potency in experiment [5] and in experiment [6] was 6.61 µM (active) each time.
`COC(=O)[C@@H]1[C@H]2C[C@@H]3c4[nH]c5ccccc5c4CCN3C[C@@H]2CC[C@@H]1O`: the outcome in [2] was “inactive”.
In the case of `c1cc(CN2CCCNCCNCCCNCC2)ccc1CN1CCCNCCNCCCNCC1`, the Potency entry in experiment [1] and in experiment [6] was “inactive” throughout. Moreover, the outcome in experiment [2] was “inactive”.
For the molecule `C[C@@H](Cc1cc2c(c(C(N)=O)c1)N(CCCO)CC2)NCCOc1ccccc1OCC(F)(F)F`, the Potency entry in [1], in experiment [5] and in [6] was “inactive” throughout. The outcome in [2] is “inactive”.
As to `COc1cc(C(=O)NC2CCN(C)CC2)ccc1Nc1ncc2c(n1)N(C1CCCC1)CCC(=O)N2C(C)C`, in [1], the Potency entry is “inactive”. For the same molecule, in experiment [2], the outcome is “inactive”. Moreover, the Potency in [5] was 13.2 µM (active); in experiment [6], 10.5 µM (active).
